Consider 112 compounds from PubChem BioAssay AID488969 (Vanderbilt High Throughput Screening Facility, 2010).

Each structure is given as a SMILES string. Over roughly 110,000 compounds, “z-score” has its median near -0.1; the highest 2% begin near 2. The sample as a whole holds a higher share of the highest values than the screen did. Activity calls are given as the source filed them.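 The calls were made as follows: active = z-score in the third read window above 3 or below -3; inactive = the rest.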

The assay deals with Metabotropic glutamate receptor 8 (Rattus norvegicus) (UniProt P70579). Kind of assay: rat mGluR8 modulators via GIRK flux, primary screen, cell-based, thallium flux, HTS (AID 488969). Conditions: HEK293 rat mGluR8, GIRK (G protein-gated inwardly rectifying potassium channel) thallium flux, FluoZin2; at 10 µM; stronger effect = higher value; submaximal glutamate (EC20) added with thallium.
Chain of Metabotropic glutamate receptor 8 (Rattus norvegicus) (P70579 whole entry, looked up): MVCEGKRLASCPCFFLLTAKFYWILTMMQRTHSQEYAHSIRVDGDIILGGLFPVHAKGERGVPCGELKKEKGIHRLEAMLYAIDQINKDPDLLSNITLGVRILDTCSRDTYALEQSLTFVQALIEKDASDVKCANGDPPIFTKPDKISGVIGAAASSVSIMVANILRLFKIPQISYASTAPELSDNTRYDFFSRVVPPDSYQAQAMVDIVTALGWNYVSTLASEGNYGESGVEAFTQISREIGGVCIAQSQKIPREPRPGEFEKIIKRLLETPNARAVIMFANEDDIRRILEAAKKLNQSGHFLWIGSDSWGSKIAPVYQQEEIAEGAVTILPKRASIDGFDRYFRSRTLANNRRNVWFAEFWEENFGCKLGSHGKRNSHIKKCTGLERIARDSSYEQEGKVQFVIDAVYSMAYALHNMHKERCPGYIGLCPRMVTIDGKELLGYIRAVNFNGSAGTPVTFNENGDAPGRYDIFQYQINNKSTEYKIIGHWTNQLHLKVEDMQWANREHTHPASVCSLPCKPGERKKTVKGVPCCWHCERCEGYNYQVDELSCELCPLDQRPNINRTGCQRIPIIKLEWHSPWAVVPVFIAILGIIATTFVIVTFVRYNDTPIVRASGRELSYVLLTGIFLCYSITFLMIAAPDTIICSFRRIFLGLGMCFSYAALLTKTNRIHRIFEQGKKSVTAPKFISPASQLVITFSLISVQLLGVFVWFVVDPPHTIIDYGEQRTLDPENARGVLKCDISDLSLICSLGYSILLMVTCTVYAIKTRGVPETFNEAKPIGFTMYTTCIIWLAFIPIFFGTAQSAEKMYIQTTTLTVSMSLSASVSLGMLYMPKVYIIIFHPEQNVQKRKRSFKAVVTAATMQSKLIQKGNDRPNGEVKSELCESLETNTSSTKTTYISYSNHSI
`O=c1c(O)c(-c2ccc3c(c2)OCO3)oc2ccccc12` gave a z-score of -0.981.
Under `COc1ccc(CC(=O)O/N=C(\N)Cc2cccc3ccccc23)cc1OC` stands -0.317; under `O=C(CN1C(=O)c2ccccc2C1=O)NCCc1c[nH]c2ccccc12`, -0.164; under `Cc1cc(C)c2nc(NC(=O)c3cc(C)on3)sc2c1`, 12 (active).
Turning to `O=C(CC(=O)c1ccccc1O)c1ccc(F)cc1`, the z-score was 7.61 (active).
Take `CCOC(=O)CC(=O)Nc1ccc(C)cc1`: the z-score is -0.33.
Under `O=C(CSc1ncnc2c1oc1ccccc12)NCC1CCCO1` (configuration not stated) stands -0.215.
The result for `Cc1ccc(S(=O)(=O)N2CCN(C)CC2)cc1-c1nnc2c3ccccc3c(C)nn12` reads 9.27 (active); that for `Cc1cc(=O)n2cc(-c3ccccc3)nc2[nH]1`, -0.318.
The compound `Nc1c(C(=O)N2CCCCC2)sc(=S)n1-c1ccccc1` came in with a z-score of -0.163.
With `O=C(/C=C/c1cccc([N+](=O)[O-])c1)NCCSc1ccccc1`, the z-score came out at -0.3.
In turn, `O=c1c2c3c(sc2nc2n1CCCC2)CCCCC3` registered a z-score of -0.277.
Take `COc1cccc(-c2cc(C(=O)NC3CCCC3)no2)c1`: the z-score was 5.04 (active).
Under `COC(=O)COc1ccc(S(=O)(=O)N2CCc3ccccc3C2)cc1` stands -0.687; under `O=C(c1cccc(-n2cnnn2)c1)N1CCOCC1`, -0.145.
The result for `O=C(CCn1c(=S)[nH]c2ccccc2c1=O)NCC1CCCO1` (configuration not stated) reads -0.275.
Under `Cc1c(C(C)(C)C)c(C=S)n2ccccc12` stands -0.503; under `COc1ccc(NC(=O)C(=O)NNC(=O)c2cccs2)c(OC)c1`, 5.95 (active); under `COC(=O)c1cccc(CSc2nc3ccccc3[nH]2)c1`, 0.475.
As for `Cc1cc(/C=c2/sc3nc4ccccc4n3c2=O)c(C)n1-c1ccccn1`, the z-score was 6.08 (active).
For `CC12CC3CC(C)(C1)CC(CN1CCOCC1)(C3)C2`, the z-score was -0.06.
Under `O=C(NC1CCCC1)C(c1ccccc1)N(C(=O)c1ccno1)c1ccccc1` (configuration not stated) stands 0.315.
`CCc1c(C)nc2ncnn2c1Nc1ccc(C(C)=O)cc1`: the z-score is 0.0606.
The result for `CCOC(=O)c1ccccc1NC(=O)Cc1ccccc1OC` reads -0.663.
Under `COc1ccc(-c2[nH]ncc2/C=N\NC(=O)c2ccc(C(C)(C)C)cc2)cc1OC` stands -0.413.
Under `C=CCn1c(=S)[nH]c2nc3c(cc2c1=O)CCCC3` stands 4.15 (active).
The compound `Cc1ccc(CNC(=O)/C=C/c2c(Cl)cccc2Cl)cc1` showed a z-score of -0.641.
Under `CCc1ccc(NCc2cc3c(C)nn(-c4ccccc4)c3[nH]c2=O)cc1` stands 5.48 (active); under `Cc1ccc(C2NC(c3ccc(C)cc3)C(C)C(=NO)C2C)cc1` (configuration not stated), -0.376; under `CN(C)C(=O)C(=O)c1c(-c2ccccc2)cc2ccccn12`, -0.294.
The result for `COc1cccc(OC)c1OCCCCCc1c(C)n[nH]c1C` reads -0.231; that for `COc1ccc2c(-c3ccccc3)cc(SCC(=O)N(C)C3CCS(=O)(=O)C3)nc2c1` (configuration not stated), 2.36; that for `C(=N\N1CCN(Cc2ccccc2)CC1)/c1cccs1`, -0.298.
Under `CCCCOCCCNC(=O)/C=C/c1ccccc1Cl` stands -0.149; under `CN(CC(=O)Nc1ccncc1)S(=O)(=O)c1ccc(Br)cc1`, -0.284; under `CCc1nc(C)cn1S(=O)(=O)c1cc(Br)c(C)cc1OC`, -0.193.
`CN1CCN(/C=C2\SC(=S)NC2=O)CC1` showed a z-score of -0.54.
Under `CCOC(=O)c1c(C)n(C)c2ccc(O)c(CN3CCN(C)CC3)c12` stands 0.0797.
The result for `COc1ccc(/C=N/NC(=O)C(=O)Nc2ccccn2)cc1OC` reads 0.813; that for `NNC(=O)c1nnn(-c2nonc2N)c1-c1cccs1`, -0.0988; that for `Cc1ccc(/C=N\NC(=O)c2cc([N+](=O)[O-])cc([N+](=O)[O-])c2)o1`, 4.57 (active).
The result for `Nc1nc2n(n1)C(c1ccco1)CC(c1ccc(Cl)c(Cl)c1)N2` (configuration not stated) reads 2.38; that for `N=C1CCCN1CC(=O)c1ccc(Cl)cc1`, 0.073.
In turn, `Cc1ccc(C(=O)N/C(=C\c2ccc(-c3ccc(Br)cc3)o2)C(=O)NC2CCS(=O)(=O)C2)cc1` (configuration not stated) gave a z-score of -0.13.
`Clc1cccc(Cl)c1CO/N=C/c1c(-c2ccccc2)nc2n1CCS2` gave a z-score of -0.177.
Under `CCOC(=O)c1cnc2ccc(OCC)cc2c1N1CCN(c2ccccc2OC)CC1` stands -0.8; under `O=C(NC(=S)Nc1ccc2c(c1)OCO2)c1ccccc1`, 3.25 (active); under `COC(=O)/C=C/C(=O)N1CCN(c2ccccc2)CC1`, -0.0929.
`S=C(Nc1ccccc1Oc1ccccc1)Nc1cccc(Cl)c1Cl`: the z-score is 4.09 (active).
For the compound `CCOC(=O)Nc1ccc([N+](=O)[O-])cc1C`, the z-score was 0.0184.
Under `Cc1ccc(C(O)CN2C3=NCCCN3c3ccccc32)cc1` (configuration not stated) stands 1.16; under `COc1ccc(-c2nnn(CCc3nn[nH]n3)n2)cc1`, -0.103; under `O=C1c2ccccc2CN1CCNS(=O)(=O)c1ccc(Cl)cc1`, -0.0894.
The result for `Cc1ccc(C(=O)NNC(=S)NC(=O)c2ccc(Cl)cc2Cl)cc1` reads 2.02; that for `COC(=O)C1=C(C)N(Cc2ccc(OC)cc2)C(=O)C1`, -0.151; that for `CCCCSc1nc(C)nc2c1c(=O)n(C)c(=O)n2C`, -0.303.
Under `C=COCCNC(=O)Nc1ccc(Cl)cc1Cl` stands 0.104; under `CCCCn1c(=N)n(CC(=O)c2ccco2)c2ccccc21`, -0.268; under `CCn1c2ccccc2c2nnc(SCC(=O)OCN3C(=O)c4ccccc4C3=O)nc21`, -0.087.
In turn, `O=C(O)CCC(=O)NNC(=O)c1cccc(Br)c1` registered a z-score of -0.13.
Under `O=C(NNc1cccc(Cl)n1)c1cccnc1Cl` stands -0.00142; under `Cc1ccc(-n2[nH]c(C)c(/C=N/c3ccccn3)c2=O)cc1`, 6.24 (active).
`Cc1ccc(C2CC2c2n[nH]c(=S)n2-c2ccc(Cl)cc2)cc1` (configuration not stated): the z-score turned out to be 2.95.
Compound `NCCCCCc1nnc(SCc2ccc(Cl)c(Cl)c2)o1` returned a z-score of 0.93.
Under `CCOc1cc(C)c(Cl)cc1S(=O)(=O)NCc1ccc2c(c1)OCO2` stands -0.837; under `COc1cc(-c2nc3ccccc3c(=O)n2N)cc(OC)c1OC`, -0.0215.
The result for `Cc1cccc(N2CCN(C(=O)c3ccoc3C)CC2)c1C` reads -0.311.
Under `COc1ccc(C(C)N2CC34C=CC(O3)C(C(=O)OCC(C)C)C4C2=O)cc1` (configuration not stated) stands 5.16 (active); under `COc1ccc2cc(C(=O)NCCO)sc(=O)c2c1OC`, -0.297.
`CCCCCCC1CC(CSC(=N)N)OC1=O` (configuration not stated) came in with a z-score of 0.116.
Under `O=C(Nc1ccccc1)N1CCN(c2ccc(F)cc2)CC1` stands 0.147; under `COc1ccc(CSCC(=O)N/N=C/c2ccccc2OCc2ccccc2)cc1`, 1.27; under `Cc1ccc2c(c1)c1c(n2CC(O)CN2C(=O)CNC2=O)C(=O)CCC1` (configuration not stated), 0.0317.
Under `Cc1nn(Cc2ccccc2)c(C)c1NC(=O)CCC(=O)O` stands -0.119; under `Cc1cccc2sc(NC(=O)CN3C(=O)c4ccccc4C3=O)nc12`, -0.16.
Under `CCCCNc1c2c3c(cccc3n(C)c1=O)C(=O)c1ccccc1-2` stands 16.2 (active).
As to `Cc1oc(-c2ccccc2)nc1CC(=O)O`, the z-score was -0.979.
The compound `Cc1cccc(-n2c(C)nc3c(cnn3-c3ccc(F)cc3)c2=O)c1` displayed a z-score of 1.02.
The result for `O=C(CN1CCNCC1)Nc1ccc(Oc2ccccc2)cc1` reads 2.35; that for `O=C(NCc1ccco1)C1CCN(c2ccc(N3CCOCC3)nn2)CC1`, 0.321.
For `COc1ccc(Cn2c(O)cc(=O)[nH]c2=O)cc1`, the z-score was 0.277.
The result for `C/C(=N/Nc1ccc(F)cc1)c1ccc(Cl)s1` reads 0.13; that for `CCc1ccc(OCC(=O)N/N=C/c2ccc(OS(=O)(=O)c3ccc(C)cc3)c(OC)c2)cc1`, -0.212.
Under `COc1ccc2nc(C)cc(SCC(=O)N/N=C/c3ccccc3)c2c1` stands 0.834.
Under `COc1ccccc1NC(=S)NCCc1ccc(Cl)cc1` stands 3.06 (active); under `Cc1ccc(NC(=S)NNC(=O)c2ccccc2OC(F)F)cc1`, 0.966; under `Cc1ccc2cc3cc(C(=O)N4CCN(Cc5ccccc5)CC4)sc3nc2c1`, 0.586.
The compound `CCSc1nnc(NC(=O)c2cc(C)nc3ccccc23)s1` registered a z-score of 0.31.
The result for `O=C(NC(=S)NNC(=O)c1ccccc1[N+](=O)[O-])c1ccccc1` reads -0.00864; that for `Nc1nnc(SCC(=O)c2ccco2)s1`, -0.0604; that for `CC1CCCN(Cc2cccc(Oc3ccccc3)c2)C1` (configuration not stated), 6.29 (active).
With `CCOC(=O)c1c(NC(=S)Nc2ccccc2)sc2c1CC(C)(C)SC2`, the z-score was determined as -0.0674.
Under `CCCCCCC(=O)N/N=C1\CCCc2ccccc21` stands -0.118.
The result for `CCC1(C)OCC(Cn2c3ccccc3c3ccccc32)O1` (configuration not stated) reads 3.89 (active); that for `CC(C)(C)c1[nH]nc2c1C(c1ccccc1OC(=O)N1CCOCC1)C(C#N)=C(N)O2` (configuration not stated), -2.43; that for `COc1ccc(NC(=O)CN2CCCCC2)cc1`, 0.473.
The result for `NS(=O)(=O)c1ccc(CCNC(=O)CSc2ccccc2)cc1` reads 0.222.
In turn, `COc1ccc(S(=O)(=O)Nc2ccc(C)cc2)cc1OC` gave a z-score of -0.166.
Under `CCc1ccc(NS(=O)(=O)c2cc(OC)ccc2OC)cc1` stands -0.868; under `Nc1nc(CN2CCC(Cc3ccccc3)CC2)nc(Nc2ccccc2)n1`, 2.39; under `COC(=O)CSC1=C(C#N)C(c2sccc2C)CC(=O)N1` (configuration not stated), 0.174.
Under `COc1ccc(-n2c(=S)[nH]c3sc4c(c3c2=O)CCc2ccccc2-4)cc1` stands 0.114.
The result for `CC(C)(C)NS(=O)(=O)c1ccc(NS(C)(=O)=O)cc1` reads -0.0947; that for `CCCC(=O)NC(=S)Nc1ccccc1N1CCOCC1`, -0.0717; that for `Cc1cccc(-c2nc(=S)c3c(o2)CCCC3)c1`, 0.856.
With `Cc1scc(C(=O)N/N=C/c2ccc(OC(C)C)cc2)c1C`, the z-score worked out at 0.164.
The compound `Cc1ccc(C)c(NC(=O)Cc2csc(-c3ccccc3)n2)c1` displayed a z-score of -0.0885.
Under `Oc1ccc(CN2CCc3ccccc3C2)c2cccnc12` stands 0.165; under `CN(C)C(C)(C)C#CCCCCC#CC(C)(C)N(C)C`, -0.195.
Under `CCOC(=O)c1cnc2c(C#N)c(C)nn2c1C` stands 0.0622.
Under `S=C(Nc1cccc(Cl)c1)Nc1ccccc1Oc1ccccc1` stands 15.4 (active).
On to `CCOC(=O)C(CC)Sc1nnc2cc(C)c3ccccc3n12` (configuration not stated), for which the z-score was 7.83 (active).
